# Experimental data from ChEMBL document CHEMBL2218924, “A broad activity screen in support of a chemogenomic map for kinase signalling research and drug discovery” (Biochem J, 2013).
# Columns and labels:
# [1] = target: T1, Aurora kinase C (Homo sapiens) (UniProt Q9UQB9); settings: at 1 µM
# T1 sequence (whole entry): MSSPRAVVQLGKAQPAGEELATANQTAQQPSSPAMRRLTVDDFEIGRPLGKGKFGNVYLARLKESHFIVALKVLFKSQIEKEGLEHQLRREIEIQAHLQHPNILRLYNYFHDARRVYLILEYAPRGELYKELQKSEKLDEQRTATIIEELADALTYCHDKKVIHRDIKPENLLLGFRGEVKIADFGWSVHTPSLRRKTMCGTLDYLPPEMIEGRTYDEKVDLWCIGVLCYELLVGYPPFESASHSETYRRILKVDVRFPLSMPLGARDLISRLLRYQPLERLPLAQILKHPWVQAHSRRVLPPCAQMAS
# [2] = target: T1, Aurora kinase C (Homo sapiens); settings: at 10 µM
# [3] = target: Tyrosine-protein kinase receptor UFO (Homo sapiens) (UniProt P30530); settings: at 1 µM
# [4] = target: Tyrosine-protein kinase receptor UFO (Homo sapiens) (UniProt P30530); settings: at 10 µM
# [5] = target: Protein-tyrosine kinase 6 (Homo sapiens) (UniProt Q13882); settings: at 1 µM
# [6] = target: Protein-tyrosine kinase 6 (Homo sapiens) (UniProt Q13882); settings: at 10 µM
# [7] = target: Tyrosine-protein kinase BTK (Homo sapiens) (UniProt Q06187); settings: at 1 µM
# [8] = target: Tyrosine-protein kinase BTK (Homo sapiens) (UniProt Q06187); settings: at 10 µM
# [9] = target: Tyrosine-protein kinase Blk (Homo sapiens) (UniProt P51451); settings: at 1 µM
# [10] = target: Tyrosine-protein kinase Blk (Homo sapiens) (UniProt P51451); settings: at 10 µM
# Chain of Tyrosine-protein kinase BTK (Homo sapiens) (Q06187 whole entry): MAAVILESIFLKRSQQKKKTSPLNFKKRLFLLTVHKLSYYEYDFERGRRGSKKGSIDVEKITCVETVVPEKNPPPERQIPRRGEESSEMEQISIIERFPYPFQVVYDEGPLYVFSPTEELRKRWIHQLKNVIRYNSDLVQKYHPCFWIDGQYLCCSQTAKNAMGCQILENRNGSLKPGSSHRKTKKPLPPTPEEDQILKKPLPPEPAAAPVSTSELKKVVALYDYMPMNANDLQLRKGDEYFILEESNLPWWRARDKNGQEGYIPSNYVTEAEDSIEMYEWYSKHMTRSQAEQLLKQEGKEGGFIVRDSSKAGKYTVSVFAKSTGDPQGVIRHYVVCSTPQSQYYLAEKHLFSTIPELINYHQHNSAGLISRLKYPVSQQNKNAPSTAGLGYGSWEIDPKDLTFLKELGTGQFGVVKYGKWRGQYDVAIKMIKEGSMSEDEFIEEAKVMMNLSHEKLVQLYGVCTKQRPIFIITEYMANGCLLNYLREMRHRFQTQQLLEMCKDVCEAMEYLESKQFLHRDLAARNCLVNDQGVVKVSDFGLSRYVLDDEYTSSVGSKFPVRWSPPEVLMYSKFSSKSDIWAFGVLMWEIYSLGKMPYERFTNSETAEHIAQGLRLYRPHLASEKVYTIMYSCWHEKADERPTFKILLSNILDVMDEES
# Chain of Tyrosine-protein kinase receptor UFO (Homo sapiens) (P30530 whole entry): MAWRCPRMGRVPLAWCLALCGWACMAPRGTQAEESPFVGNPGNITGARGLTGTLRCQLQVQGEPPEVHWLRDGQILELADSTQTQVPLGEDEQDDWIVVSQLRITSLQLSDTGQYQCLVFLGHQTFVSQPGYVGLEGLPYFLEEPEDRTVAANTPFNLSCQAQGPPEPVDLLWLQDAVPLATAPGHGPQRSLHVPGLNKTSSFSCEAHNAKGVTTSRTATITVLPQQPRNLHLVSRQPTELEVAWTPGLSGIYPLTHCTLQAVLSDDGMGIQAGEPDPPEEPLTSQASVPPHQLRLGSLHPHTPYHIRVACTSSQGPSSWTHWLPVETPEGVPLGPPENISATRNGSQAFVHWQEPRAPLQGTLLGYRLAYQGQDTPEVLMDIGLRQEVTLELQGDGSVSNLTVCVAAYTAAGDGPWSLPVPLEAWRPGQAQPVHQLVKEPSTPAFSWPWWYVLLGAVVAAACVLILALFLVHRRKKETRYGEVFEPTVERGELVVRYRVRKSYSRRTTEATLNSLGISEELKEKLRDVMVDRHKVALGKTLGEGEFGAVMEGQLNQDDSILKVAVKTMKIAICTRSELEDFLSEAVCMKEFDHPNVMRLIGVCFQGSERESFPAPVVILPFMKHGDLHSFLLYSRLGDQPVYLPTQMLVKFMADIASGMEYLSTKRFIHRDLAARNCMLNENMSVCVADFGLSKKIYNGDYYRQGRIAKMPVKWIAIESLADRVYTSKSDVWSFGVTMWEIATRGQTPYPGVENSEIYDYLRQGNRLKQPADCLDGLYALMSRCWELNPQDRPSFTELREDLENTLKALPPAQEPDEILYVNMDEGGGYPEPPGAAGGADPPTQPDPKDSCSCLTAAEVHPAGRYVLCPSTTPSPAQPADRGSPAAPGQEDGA
# Chain of Tyrosine-protein kinase Blk (Homo sapiens) (P51451 2-505 limits assumed): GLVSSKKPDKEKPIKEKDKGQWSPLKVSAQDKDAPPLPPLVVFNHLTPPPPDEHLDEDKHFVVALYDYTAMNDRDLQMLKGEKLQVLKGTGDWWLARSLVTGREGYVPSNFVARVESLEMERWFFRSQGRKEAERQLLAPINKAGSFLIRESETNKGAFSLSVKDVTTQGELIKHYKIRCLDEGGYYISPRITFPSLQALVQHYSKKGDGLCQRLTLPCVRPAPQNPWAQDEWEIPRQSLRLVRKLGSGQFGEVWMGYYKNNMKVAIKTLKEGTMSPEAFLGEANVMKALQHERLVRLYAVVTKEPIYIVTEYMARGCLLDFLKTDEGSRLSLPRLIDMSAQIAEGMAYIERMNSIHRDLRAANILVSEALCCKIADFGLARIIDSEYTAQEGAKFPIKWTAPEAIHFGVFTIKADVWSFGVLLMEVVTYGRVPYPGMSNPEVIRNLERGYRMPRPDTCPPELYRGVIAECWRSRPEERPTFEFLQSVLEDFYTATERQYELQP
# Chain of Protein-tyrosine kinase 6 (Homo sapiens) (Q13882 whole entry, looked up): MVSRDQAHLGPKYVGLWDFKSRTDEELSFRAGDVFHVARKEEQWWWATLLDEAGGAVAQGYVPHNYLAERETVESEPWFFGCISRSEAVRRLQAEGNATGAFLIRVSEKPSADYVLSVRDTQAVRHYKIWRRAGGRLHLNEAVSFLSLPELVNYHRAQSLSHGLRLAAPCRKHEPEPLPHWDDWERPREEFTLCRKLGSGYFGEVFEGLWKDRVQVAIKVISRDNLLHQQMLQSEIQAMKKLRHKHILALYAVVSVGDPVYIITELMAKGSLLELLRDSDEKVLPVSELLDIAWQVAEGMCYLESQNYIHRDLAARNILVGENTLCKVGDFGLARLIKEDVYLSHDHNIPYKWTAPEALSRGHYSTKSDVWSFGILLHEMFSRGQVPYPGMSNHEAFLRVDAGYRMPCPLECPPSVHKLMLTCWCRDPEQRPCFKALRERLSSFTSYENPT
Compound,residual activity [1] [%],residual activity [2] [%],residual activity [3] [%],residual activity [4] [%],residual activity [5] [%],residual activity [6] [%],residual activity [7] [%],residual activity [8] [%],residual activity [9] [%],residual activity [10] [%]
CCN(CC)C(=O)c1ccc(Nc2nc(OCC3CCCCC3)c3nc[nH]c3n2)cc1,1,2,27,7,54,11,34,-2,20,1
Oc1ccc(-c2nc(-c3ccc(F)cc3)c(-c3ccncc3)[nH]2)cc1,113,95,121,83,49,5,108,77,109,44
CC(=O)c1ccc(N2CCOCC2)cc1O,106,84,110,85,108,107,91,,,
Cc1ccc(S(=O)(=O)/C=C/C#N)cc1,93,90,107,94,107,106,98,96,108,117
COc1ccc(OC)c2c(=S)c3ccccc3[nH]c12,78,75,96,83,104,104,96,82,111,96
NC(=O)c1ccc2[nH]c(-c3ccc(Oc4ccc(Cl)cc4)cc3)nc2c1,72,79,107,70,102,103,89,86,103,77
O=[N+]([O-])c1ccc(-c2nc(-c3ccc(F)cc3)c(-c3ccncc3)[nH]2)cc1,107,92,120,106,36,31,91,56,110,98
CN(C)CCCn1cc(C2=C(c3c[nH]c4ccccc34)C(=O)NC2=O)c2ccccc21,109,72,70,39,110,89,89,72,65,13
O=C(Nc1cccc(Nc2cc(Nc3cccc(C(F)(F)F)c3)ncn2)c1)C1CC1,90,87,102,83,94,94,99,71,97,69
O=C1Nc2cc(Br)ccc2/C1=C1/Nc2ccccc2/C1=N\O,74,76,52,39,90,102,1,0,1,5
O=C(O)c1ccc2c3c1cccc3c(=O)n1c3ccccc3nc21,82,43,61,35,110,105,88,83,99,81
CC(C)n1cnc2c(NCc3ccccc3)nc(NCCCO)nc21,95,89,105,75,89,82,93,94,78,71
Cc1nc2cc3nc(-c4cccs4)cnc3cc2n1C,102,42,87,68,109,98,93,83,100,48
O=C1c2ccccc2-[n+]2ccc3c([nH]c4ccccc43)c21,83,72,73,62,97,80,94,87,95,76
CN(C)c1ccc(/C=C2\C(=O)Nc3ccccc32)cc1,88,39,78,49,112,97,113,86,87,62
O=C1NC(=O)/C(=C/c2ccc3c(c2)OC(F)(F)O3)S1,110,80,98,84,110,104,86,95,119,94
Oc1n[nH]c2nnc(-c3c(-c4ccccc4)nn4ccccc34)cc12,84,84,118,104,97,87,78,33,107,90
COc1cc2ncnc(Nc3ccc(O)c(Br)c3)c2cc1OC,45,10,36,17,18,1,80,33,21,3
O=C1NC(=O)c2c1c1c3ccccc3[nH]c1c1[nH]c3cc(Br)ccc3c21,89,59,94,80,105,100,79,68,102,85
Nc1cccc(-c2cc3c(Oc4cccc(O)c4)ncnc3[nH]2)c1,72,20,101,39,0,0,21,-1,7,1
O=C1NC(=O)c2cc(Nc3ccc(F)cc3)c(Nc3ccc(F)cc3)cc21,92,73,94,81,89,48,86,87,98,38

Compound,residual activity [1] [%],residual activity [2] [%],residual activity [3] [%],residual activity [4] [%],residual activity [5] [%],residual activity [6] [%],residual activity [7] [%],residual activity [8] [%],residual activity [9] [%],residual activity [10] [%]
CC(=O)O/N=C1\C(=C2\C(=O)Nc3cc(Br)ccc32)Nc2ccccc21,89,82,77,44,99,77,25,4,19,3
CO[C@@H]1[C@H](N(C)C(=O)c2ccccc2)C[C@H]2O[C@]1(C)n1c3ccccc3c3c4c(c5c6ccccc6n2c5c31)C(=O)NC4,62,20,14,9,98,93,60,35,7,5
O=C1Nc2ccccc2/C1=C1/Nc2ccccc2/C1=N\OCCC(O)CO (stereo not given),43,30,12,5,56,53,12,-2,4,0
Oc1c2ccccc2c2c3c(cccc13)N=N2,9,4,50,17,95,95,88,57,97,45
C[C@@H](N)[C@H]1CC[C@H](C(=O)Nc2ccncc2)CC1,96,72,102,103,97,89,101,104,92,100
CC(C)n1cnc2/c(=N/c3cccc(Cl)c3)nc(NCCO)[nH]c21,74,52,94,44,105,100,72,32,79,15
Oc1ccc(Nc2nc(-c3ccc(Cl)cc3)cs2)cc1,90,92,114,80,107,102,95,84,111,86
Cn1cnc2cc3c(Nc4cccc(Br)c4)ncnc3cc21,80,52,77,57,78,55,67,44,50,18
N#C/C(=C(\N)Sc1ccc(N)cc1)c1ccccc1C(F)(F)F,84,83,96,73,105,114,91,93,90,79
Cc1ccc(NC2=CC(=O)c3sc(C)nc3C2=O)cc1,85,85,103,112,111,108,93,86,112,96
Cc1nc(-c2ccccc2)c(-c2ccncc2)o1,93,81,112,79,59,43,91,83,95,80
O=c1cc(-c2cccc3c2Sc2ccccc2S3)oc(N2CCOCC2)c1,102,92,102,86,109,96,87,80,101,76
CC[n+]1c(/C=C/N(C)c2ccccc2)n(-c2ccccc2)c2ccc(-c3nc4ccccc4s3)cc21,107,93,134,58,109,94,87,58,100,55
Cc1cc(Nc2nc(-c3ccccc3)nc3ccccc23)n[nH]1,7,4,33,3,40,4,19,0,9,1
COc1cc2ncnc(N3CCN(C(=O)Nc4ccc(Oc5ccccc5)cc4)CC3)c2cc1OC,71,25,71,60,98,98,92,112,100,72
Nc1ccc2ncnc(NCCc3ccc(Oc4ccccc4)cc3)c2c1,89,87,72,33,95,79,95,94,68,18
Ic1cccc(CSc2nnc(-c3ccncc3)o2)c1,79,74,74,60,105,96,79,95,87,61
Cn1cc(/C=C2\C(=O)Nc3ccc(S(N)(=O)=O)cc32)c2ccccc21,40,39,13,27,97,101,19,5,9,3
N#CC(C#N)=C(N)/C(C#N)=C/c1ccc(O)cc1,,,92,87,,,94,118,,
Cc1cc2ncc(-c3ccccc3)nc2cc1C,104,87,100,88,103,101,94,105,,95
O=C(Nc1cccc(Nc2nccc(Nc3cccc(C(F)(F)F)c3)n2)c1)C1CC1,69,62,79,81,40,46,53,6,77,57
